The list is not random: actives were taken first. Their share in the collection is about 4.6%.
AHR act: AHR activators, primary screen, cell-based, luminescence, luciferase reporter, human. Aryl hydrocarbon receptor (Homo sapiens), P35869. AHR-responsive luciferase reporter cells. activation, % at 5 µM. 2.5% of 320,000 active. AID 2796, 2010; in the data active = activation above about 47%
Target sequence (P35869 whole entry, looked up): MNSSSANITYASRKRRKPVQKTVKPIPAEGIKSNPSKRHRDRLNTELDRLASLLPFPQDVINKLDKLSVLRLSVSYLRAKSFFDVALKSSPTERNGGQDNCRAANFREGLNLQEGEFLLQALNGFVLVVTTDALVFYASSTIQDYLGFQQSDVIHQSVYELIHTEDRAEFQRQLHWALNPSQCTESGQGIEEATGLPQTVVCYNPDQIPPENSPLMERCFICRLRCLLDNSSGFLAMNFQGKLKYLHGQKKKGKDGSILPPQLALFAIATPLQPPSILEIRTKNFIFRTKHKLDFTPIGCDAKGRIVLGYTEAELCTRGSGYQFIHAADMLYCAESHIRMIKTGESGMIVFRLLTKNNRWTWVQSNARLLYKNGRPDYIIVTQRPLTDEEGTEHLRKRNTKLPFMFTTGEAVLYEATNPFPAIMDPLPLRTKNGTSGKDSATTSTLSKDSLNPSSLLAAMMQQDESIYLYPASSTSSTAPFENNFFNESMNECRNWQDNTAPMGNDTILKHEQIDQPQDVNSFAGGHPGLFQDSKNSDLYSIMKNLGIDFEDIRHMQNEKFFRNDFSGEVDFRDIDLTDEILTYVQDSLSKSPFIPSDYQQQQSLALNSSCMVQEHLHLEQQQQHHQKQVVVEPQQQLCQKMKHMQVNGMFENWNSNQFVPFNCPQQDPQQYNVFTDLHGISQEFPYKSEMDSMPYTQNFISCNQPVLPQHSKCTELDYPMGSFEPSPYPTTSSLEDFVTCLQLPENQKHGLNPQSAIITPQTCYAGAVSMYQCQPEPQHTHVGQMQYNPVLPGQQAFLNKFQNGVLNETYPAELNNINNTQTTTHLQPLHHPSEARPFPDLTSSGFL
HSF1 inhib: HSF1 inhibitors in luciferase reporter cells, primary screen, cell-based, NIH3T3, luminescence; NIH3T3-HGL HSE-luciferase, MG132-induced, luminescence 8 h; stronger effect = lower value; 0.77% of 300,000 active; AID 2098, 2009; activity change, negative = inhibition, % at 7.5 µM (by protocol);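 active = more than half of replicate wells show activity change below -50%, luminescence cut by over half; inconclusive = some wells, but at most half, below -50%; inactive = no replicate well below -50%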;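 note: luciferase reports HSF-1 transcriptional activity via heat shock element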
GAA850 FXN act: FXN promoter activators, primary screen, cell-based, luciferase luminescence, HEK293 lucGAA850. activation, % at 6 µM. 0.56% of 360,000 active. AID 540364, 2011. HEK293 lucGAA850 FXN promoter luciferase reporter, 24 h; percent of 10 µM SAHA response;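 active = activation above the average of all compounds screened plus 3 SD, cutoff fixed separately per campaign, cut at about 7.5% in these data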
HSF-1 act: HSF-1 activators, primary screen, NIH3T3-HGL cells, MG132 stress, luminescence, single point. activation, % at 9 µM. 1.7% of 300,000 active. NIH3T3-HGL HSF-1 luciferase reporter, 8 h; 100% = twice DMSO control signal. AID 504408, 2011;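 active = mean replicate activation of at least 50% with a set share of replicates each reaching 50%; inconclusive = only one of those two conditions met; inactive = mean below 50% and too few replicates reaching it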
Numbers stand for hits.

Screening COc1ccc(C)cc1NC(=O)C(=O)c1cn(CC(=O)N2CCCC2)c2ccccc12 returned AHR act inactive, HSF1 inhib inactive, GAA850 FXN act inactive and HSF-1 act inactive.
CN(C)C(CNC(=O)c1ccccc1C(F)(F)F)c1ccco1 (stereo unspecified) was read as AHR act inactive, HSF1 inhib inactive, GAA850 FXN act inactive and HSF-1 act inactive.
For COc1cc(OC)c2cc(C(=O)N/N=C/c3cccc(OC)c3O)[nH]c2c1 the results were AHR act 49, HSF1 inhib inactive, GAA850 FXN act inactive and HSF-1 act inactive.
Screening CCCCCOC(=O)c1[nH]c2c(c1C)C(=O)CC(c1ccco1)C2 (stereo unspecified) returned AHR act 140, HSF1 inhib inactive, GAA850 FXN act inactive and HSF-1 act inactive.
Cc1c(N(C)S(=O)(=O)c2cccc(C(=O)NC(C)C)c2)c(=O)n(-c2ccccc2)n1C was read as AHR act inactive, HSF1 inhib inactive, GAA850 FXN act inactive and HSF-1 act 62.
Screening O=C(Cc1cccs1)Nc1cccc(-c2nc3cc4ccccc4cc3[nH]2)c1 returned AHR act inactive, HSF1 inhib inactive, GAA850 FXN act inactive and HSF-1 act 74.
For COc1cc(OC)cc(C(=O)Nc2ccc(Cn3ccnc3)cc2)c1 the results were AHR act inactive, HSF1 inhib inactive, GAA850 FXN act inactive and HSF-1 act inactive.
COc1ccc(-c2cc(=O)c3c(O)cc(O)cc3o2)cc1 was read as AHR act inactive and GAA850 FXN act inactive.
Screening CCOC(=O)c1c(C)n(C)c2cc(-c3cccc(C(F)(F)F)c3)c(O)cc12 returned AHR act 49, HSF1 inhib inactive, GAA850 FXN act inactive and HSF-1 act inactive.
Screening CC(=O)c1sc(NC(=O)c2ccco2)nc1-c1ccccc1 returned AHR act inactive, HSF1 inhib inactive, GAA850 FXN act inactive and HSF-1 act inactive.
For O=C(NCc1nc2ccccc2[nH]1)C1=C[C@@H](c2ccc(Br)cc2)C[C@@H](OCCCCO)O1 the results were AHR act inactive, HSF1 inhib inactive, GAA850 FXN act inactive and HSF-1 act inactive.
Screening Cc1ccc(OCc2ccc(C(=O)Nc3nccs3)o2)cc1 returned AHR act inactive, HSF1 inhib inactive, GAA850 FXN act inactive and HSF-1 act 60.
`c1ccc(Cn2c(-c3ccco3)nc3nc4ccccc4nc32)cc1` gave AHR act inactive, HSF1 inhib inactive, GAA850 FXN act inactive and HSF-1 act 90.
NNc1ncnc2c1cnn2-c1ccccc1 was read as AHR act 60.8, HSF1 inhib inactive, GAA850 FXN act inactive and HSF-1 act inactive.
COc1cc2cc(Oc3ccc4ccc(=O)oc4c3)c(=O)oc2cc1OC(C)=O was read as AHR act inactive, HSF1 inhib inactive, GAA850 FXN act inactive and HSF-1 act inactive.
For Cc1ccc(S(=O)(=O)N2CCN(C(=O)[C@H](Cc3ccccc3)NC(=O)c3ccco3)CC2)cc1C the results were AHR act inactive and GAA850 FXN act inactive.
Screening Cc1c(N=C2SCC(=O)N2/N=C\c2ccc(Br)cc2)c(=O)n(-c2ccccc2)n1C returned AHR act inactive, HSF1 inhib inactive, GAA850 FXN act inactive and HSF-1 act 67.
For COc1cc(OC)c2c(-c3ccccc3)cc(=O)oc2c1C(CCN1CCCC(C)C1)c1ccc(N(C)C)cc1 (stereo unspecified) the results were AHR act inactive, HSF1 inhib inactive, GAA850 FXN act inactive and HSF-1 act inactive.
COc1ccc(/C=C(\NC(=O)c2ccccc2)C(=O)NCCC(=O)O)cc1 was read as AHR act inactive and GAA850 FXN act inactive.
`O=C(Nc1ccccc1Cl)C(=O)c1cn(CC(=O)N2CCOCC2)c2ccccc12` gave AHR act 73, HSF1 inhib inactive, GAA850 FXN act inactive and HSF-1 act inactive.
For Cc1cc(C)c(C#N)c(SCc2nc3ccccc3[nH]2)n1 the results were AHR act 68, HSF1 inhib inactive, GAA850 FXN act inactive and HSF-1 act 60.
COc1cc(/C=N\NC(C)=O)ccc1OC/C=C/c1ccccc1 was read as HSF1 inhib inactive, GAA850 FXN act inactive and HSF-1 act inactive.
Screening c1ccc(OCCSc2nc3ccccc3o2)cc1 returned AHR act inactive, HSF1 inhib -61, GAA850 FXN act inactive and HSF-1 act inactive.
O=C(Cn1c(C(=O)c2ccccc2)nc2ccccc21)c1ccc(Cl)cc1 was read as GAA850 FXN act inactive.
Cc1oc(-c2ccc3c(c2)OCCO3)cc1C(=O)O was read as AHR act inactive, HSF1 inhib -72, GAA850 FXN act inactive and HSF-1 act inactive.
CCOC(=O)C1CCCN(C(=O)c2cc3c(=O)n4ccccc4nc3s2)C1 (stereo unspecified) was read as AHR act inactive, HSF1 inhib inactive, GAA850 FXN act inactive and HSF-1 act inactive.
COc1c2ccoc2c(OC[C@@H](OC(C)=O)C(C)(C)O)c2oc(=O)ccc12 was read as AHR act inactive and GAA850 FXN act inactive.
`O=C(Nc1cc(Cl)c(Cl)cc1Cl)c1cccnc1` gave AHR act inactive, HSF1 inhib inactive, GAA850 FXN act inactive and HSF-1 act inactive.
`COc1ccccc1CNc1nc2cc(-c3sccc3C)sc2c(=O)n1C` gave GAA850 FXN act inactive.
`Cc1[nH]n(-c2ccccc2)c(=O)c1C(C[N+](=O)[O-])c1ccccc1Cl` (stereo unspecified) gave AHR act 68, HSF1 inhib inactive, GAA850 FXN act inactive and HSF-1 act 146.
`Cc1ccc(-n2nc(C(=O)O)c3ccccc3c2=O)cc1C` gave AHR act inactive, HSF1 inhib inactive, GAA850 FXN act inactive and HSF-1 act inactive.
`O=C(Nc1cccc(NC(=O)c2ccco2)c1)c1ccccc1` gave AHR act inactive, HSF1 inhib inactive, GAA850 FXN act inactive and HSF-1 act inactive.
For c1ccc2oc(SCc3cn4ccccc4n3)nc2c1 the results were AHR act inactive, HSF1 inhib inactive, GAA850 FXN act inactive and HSF-1 act 64.
Screening C=CCn1c(C)nc2c(sc3nc4c(cc32)COC(C)(C)C4)c1=O returned AHR act inactive, HSF1 inhib inactive, GAA850 FXN act inactive and HSF-1 act 53.
N/C(=N\OC(=O)c1ccc2c(c1)OCO2)c1cccnc1 was read as AHR act 67, HSF1 inhib inactive, GAA850 FXN act inactive and HSF-1 act inactive.
For CC1(C)CC(=O)C=C(NCCO)C1 the results were AHR act inactive, HSF1 inhib inactive, GAA850 FXN act inactive and HSF-1 act inactive.
`COc1ccc(C(=O)/C=C/c2ccc(OCc3ccccc3)cc2)cc1CSCC(=O)O` gave HSF1 inhib inactive, GAA850 FXN act inactive and HSF-1 act 55.
C=CCOc1ccccc1C(=O)/C=C1/C(=O)Nc2ccccc21 was read as AHR act inactive, HSF1 inhib inactive, GAA850 FXN act inactive and HSF-1 act 113.4.
